# Measured potencies and affinities stand elsewhere. A number with no mark means an inactive call. No rule for the calls is given here.
# Assay: HEK293 cell viability loss – plate reader, cherry-pick, cytotoxicity control, dose response (AID 651899);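 also: cells exposed to compound for 48 hours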
# Conditions: series mostly up to 26 µM; activity change, negative = cytotoxicity: at the top concentration
row,Compound,"activity change, negative = cytotoxicity"
1,O=C(Nc1ccc(Cl)c(-c2nc3ccccc3[nH]2)c1)c1cccnc1,10.5%
2,COc1ccc(C2c3c(-c4cc(Cl)c(C)cc4O)n[nH]c3C(=O)N2Cc2cccnc2)cc1OC (stereo unspecified),-10.2%
3,Cc1nc2nc(SCC(=O)NCc3ccco3)nn2c(C)c1Cc1c(F)cccc1Cl,10.3%
4,COc1ccc(NC(=O)c2ccc(S(=O)(=O)N(C)C)cc2)cc1OC,5.37%
5,O=C(Nc1cccnc1)c1cc2nc(C3CC3)cc(C(F)(F)F)n2n1,10.3%
6,CCOC(=O)C1(CCc2ccccc2)CCN(C(=O)CN2CCOC2=O)CC1,9.01%
7,CCOC(=O)c1c(C)[n+](-c2ccc(C)cc2)c(CC)c2cc(OC)c(OC)cc12,-27.8%
8,CC(=O)c1c(C)[nH]c(C(=O)Nc2cccnc2)c1C,-21.9%
9,COc1ccc(C(=O)Nc2ccc(Cn3ccnc3)cc2)cc1OC,24.3%
10,Cc1cc(/C=C(/C#N)C(=O)Nc2ccccc2)c(C)n1-c1cccnc1,-20%
11,O=C(c1cccc(F)c1)N1CC[C@@H]2[C@H]1c1cc(-c3cccc(F)c3)ccc1N[C@@H]2CO,15.6% [at 23.5 µM]
12,CS(=O)(=O)N1[C@H](C(=O)NCc2ccncc2)[C@@H](CO)[C@@H]2Cn3c(ccc(C4=CCCCC4)c3=O)[C@@H]21,15.1% [at 12 µM]
13,CCNC(=O)[C@H]1[C@H](CO)[C@H]2Cn3c(ccc(-c4cccc(F)c4)c3=O)[C@H]2N1C(=O)Cc1cccnc1,11.2%
14,O=C(C[C@@H]1C[C@@H]2c3cc(NC(=O)c4cccnc4)ccc3O[C@@H]2[C@@H](CO)O1)NCc1cccc(F)c1,6.5% [at 23.5 µM]
15,CC(C)(C)[S@](=O)N1Cc2cc(C(=O)NCc3ccccc3F)nc(-c3cccc(-c4cccnc4)c3)c2[C@@H]1CCO,-18.8% [at 23.5 µM]
16,Cc1nc2nc(SCC(=O)N3CCOCC3)nn2c(C)c1Cc1ccccc1,2.92%
17,CN1c2ccc(-c3cccc(C#N)c3)cc2[C@H]2[C@H](CCN2C(=O)CC2CC2)[C@H]1CO,11.3% [at 23.5 µM]
18,O=C(NC1CCCc2c1cnn2-c1cc(F)cc(F)c1)c1ccc[n+]([O-])c1 (stereo unspecified),-12.5%
19,O=C(C[C@H]1C[C@H]2c3cc(NC(=O)c4cccnc4)ccc3O[C@H]2[C@H](CO)O1)NCc1ccccn1,-5.45%
20,CCCc1c(OCCCOc2ccc(OCC(=O)O)cc2)ccc(C(C)=O)c1O,-1.14%
21,CC(C)(C)c1cc(C(=O)Nc2cccnc2)cc(C(=O)Nc2cccnc2)c1,-6.15%

# Reference: PubChem BioAssay AID651899 (Broad Institute, 2012)
